Results filed as inconclusive are left out. Calls of active or inactive are those of the source. Unless noted, calls come from the whole dose curve; as a rule, active = well fitted curve in the direction sought with a large enough effect; inconclusive = small, poorly fitted or top-dose-only effect, or another doubt; inactive = no such curve, though single readings can be large; an effect the other way counts as inactive or inconclusive.
Key:
[1] = target: Lysosomal acid glucosylceramidase (Homo sapiens) (UniProt P04062); assay: Glucocerebrosidase-p2 (AID 348; in the data active = potency below about 10 µM; note: potency is the fitted concentration of half-maximal effect); settings: purified GBA, blue fluorogenic substrate, 40 min
Outline: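 Normal human glucocerebrosidase (0.2 nM) with blue fluorogenic substrate (80 uM final) in citrate/phosphate pH 5.9 with 10mM sodium taurocholate, 0.01% tween-20; 40 min RT, NaOH/glycine stop; fluorescence Ex 365/Em 440; AC50 from a titration from 0.6 nM upwards.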

[2] = AP1 Signaling Pathway (AID 357; active = well fitted curve in either direction with a large enough effect, not every such curve was filed as active; note: % is set by controls: 0 for no effect and ±100 for the full control effect)
Outline: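 AP-1-bla ME-180 cells with beta-lactamase reporter under AP-1 response element, stimulated with EC50 EGF; compounds titrated, 5 hours at 37 degrees Celsius. CCF4 read at 460/530 nm ratio; positive and negative modulators judged by AC50.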

[3] = target: Cytochrome P450 1A2 (Homo sapiens) (UniProt P05177); assay: p450-cyp1a2 (AID 410; calls by dose curve;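 note: -100% = full effect of reference inhibitor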)
Outline: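 Luminescent demethylation readout: Luciferin-ME (100uM, equal to Km) turned over by 20nM CYP1A2 for 60 min at room temperature after NADPH regeneration addition, following 10 min compound preincubation. Normalization used 57 uM furafylline as full inhibition.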

[4] = NFAT Signaling Pathway (AID 444; active = well fitted curve in either direction with a large enough effect, not every such curve was filed as active;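 note: carbachol stimulus at about its EC50 of 1 µM final; % is set by controls: 0 for no effect and ±100 for the full control effect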); settings: Jurkat NFAT-bla M1, carbachol, beta-lactamase ratio, 5 h; at 17.2 µM (top of the series) unless noted
Outline: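 Read-out: CCF4 FRET ratio (460 nm/530 nm) after 1 h RT dye loading, used for %activity and AC50 from titration series. Cells: Jurkat NFAT-β-lactamase/M1 line, treated with compound plus 1 uM carbachol for 5 h, 37 °C.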

[5] = Stat Signaling Pathway (AID 446; active = well fitted curve in either direction with a large enough effect, not every such curve was filed as active;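 note: ME-180 cervical cancer cells given 40 pM IL-6 alongside compound; SIE-controlled beta-lactamase reporter measured as 460/530 nm FRET emission ratio; % is set by controls: 0 for no effect and ±100 for the full control effect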)
Outline: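 Compound effects on IL-6-induced STAT reporter activity were measured in ME-180 cells. After overnight culture, cells were co-treated with 40 pM IL-6 for 5 hrs before beta-lactamase substrate loading at room temperature.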

[6] = target: Glucocorticoid receptor (Homo sapiens) (UniProt P04150); assay: GR-GFP Redistribution (AID 450;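 active = compounds whose dose series gives a full or clear partial fitted curve of increased nuclear translocation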; note: potency is the fitted concentration of half-maximal effect); settings: U2OS GR-GFP nuclear translocation, laser cytometry, 2 h
[7] = target: Glucocorticoid receptor (Homo sapiens) (UniProt P04150); assay: GR-EFC Redistribution (AID 451; calls by dose curve; note: potency is the fitted concentration of half-maximal effect); settings: CHO-K1 GR-EFC translocation, beta-gal luminescence, 2 h
Outline: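 Translocation of GR-ED fusion to nuclear EA restores b-gal, read by luminescence after 1 h room-temperature detection. Engineered CHO-K1 biosensor cells, 1,000/well, exposed 2 h at 37 C to titrations up to 46 uM final.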

[8] = target: Mitogen-activated protein kinase 10 (Mus musculus) (UniProt Q61831); assay: JNK3 AlphaScreen Assay (AID 530; active = well fitted curve in either direction with a large enough effect, not every such curve was filed as active;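 note: kinase came from lysate of stimulated human HepG2 cells; signal reports phosphorylation of biotinylated GST-cJun 1-79 at Ser73 with 10 µM ATP; % is set by controls: 0 for no effect and ±100 for the full control effect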)
Outline: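 qHTS titrations with 15 min compound pre-incubation before adding ATP (10 uM final). Read-out: AlphaScreen of Ser73-phosphorylated biotin-GST-cJun using HepG2 lysate JNK3 activated by IL-1β and TNFα.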

[9] = target: 3',5'-cyclic-AMP phosphodiesterase 4B (Homo sapiens) (UniProt Q07343); assay: qHTS Assay for Inhibitors of PDE-IV (AID 607; active = well fitted activation curve with a large enough effect in the main read-out, with a control signal flat, not every such curve was filed as active; note: % of control where 0% means no effect)
Outline: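 ACTOne HEK293 cells carry a modified cAMP-gated CNG channel and express endogenous PDE4; plated 1000 cells/well, compounds up to 22.9 uM final. Membrane-potential dye fluorescence (ex 535/em 590) was read; parental cells received 10 uM forskolin + 100 uM RO 20-1724.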

[10] = target: ATP-dependent 6-phosphofructokinase (Trypanosoma brucei brucei) (UniProt O15648); assay: qHTS Assay to Find Inhibitors of T. brucei phosphofructokinase: hit validation (AID 492961)
Outline: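 In this biochemical qHTS validation, titrated compounds were tested against 1.25 nM PFK with 0.1 mM ATP and 0.5 mM F6P. Percent activity came from controls lacking or containing enzyme.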

[11] = target: Ubiquitin carboxyl-terminal hydrolase 1 (Homo sapiens) (UniProt O94782); assay: Inhibitors of USP1/UAF1: Pilot qHTS (AID 504865);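 note: rhodamine fluorescence freed from ubiquitin-rhodamine substrate followed over time; top concentration of the series differs between compounds; % is set by controls: 0 for no effect and ±100 for the full control effect; nearly all actives have a fitted effect of over 35% in size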
Outline: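 Deubiquitinase activity followed as kinetic rhodamine fluorescence release from 150 nM Ub-Rho. 1 nM USP1/UAF1 with compound, after 15 min room-temperature preincubation, in HEPES pH 7.8 buffer containing TCEP, EDTA, BSA and Tween-20.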

[12] = target: Luciferin 4-monooxygenase (Photinus pyralis) (UniProt P08659); assay: Biochemical firefly luciferase enzyme assay for NPC (AID 624030);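 note: purified P. pyralis luciferase at 10 nM with luciferin and ATP substrate; 0% = DMSO and -100% = full luciferase inhibition by PTC124 control; nearly all actives have a fitted effect of over 70% in size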
Outline: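 Direct inhibition of firefly luciferase enzyme (10 nM final, 50 mM Tris Acetate) assessed by luminescence within 5 minutes. Percent activity scaled between DMSO and PTC124 positive control, with concentration-effect curves classified by fit quality and response.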

[13] = S16 Schwann cell viability assay (CellTiter-Glo assay) (AID 624031);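 note: native untransfected S16 rat Schwann cells; cellular ATP luminescence as a viability measure; plate controls were DMSO-treated cells for no effect and cell-free wells for full effect; nearly all actives have a fitted effect of over 70% in size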
Outline: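 Rat S16 Schwann cells without reporter constructs received compound or DMSO for 24 h at 37 °C under 5% CO2. Cellular ATP was then quantified by CellTiter-Glo luminescence, with vehicle wells defined as 0% activity and cell-free wells as reference.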

[14] = S16 Schwann cell PMP22 intronic element firefly luciferase assay (AID 624032);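 note: plate controls were DMSO for no effect and PTC124 positive control mean for full effect; nearly all actives have a fitted effect of over 30% in size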
Outline: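 Luciferase reporter of PMP22 intronic-element expression in stably transfected S16 rat Schwann cells, read by ONE-Glo luminescence after 24 h compound exposure at 37 C. Activity scaled between DMSO (0%) and positive-control PTC124; concentration-effect curves quality-classified.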

[15] = target: Cytochrome P450 2D6 (Homo sapiens) (UniProt P10635); assay: Cytochrome P450 family 2 subfamily D member 6 (CYP2D6) small molecule antagonists: luciferase biochemical (cell-free) qHTS assay (AID 1645840; active = well fitted curve in the direction sought with a large enough effect in the repeat runs; an effect the other way counts as inactive or inconclusive; note: % is set by controls: 0 for no effect and ±100 for the full control effect; nearly all actives have a fitted effect of over 55% in size)
Outline: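 P450-Glo CYP2D6 system: proluciferin substrate converted by enzyme to luciferin, read by luminescence proportional to activity. Enzyme-substrate mix with compound 10 min at room temperature, then NADPH regeneration 1 h before detection reagent.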

[16] = target: Cytochrome P450 2C9 (Homo sapiens) (UniProt P11712); assay: Cytochrome P450 family 2 subfamily C member 9 (CYP2C9) small molecule antagonists: luciferase biochemical (cell-free) qHTS assay (AID 1645842; active = well fitted curve in the direction sought with a large enough effect in the repeat runs; an effect the other way counts as inactive or inconclusive; note: % is set by controls: 0 for no effect and ±100 for the full control effect; nearly all actives have a fitted effect of over 55% in size)
Outline: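 P450-Glo CYP2C9 system: proluciferin substrate with enzyme in mix containing 0.4% BSA, 10 min at room temperature, then NADPH regeneration solution added and incubated 1 h at 37C. Detection reagent stopped reaction; luminescence read after 20 min as RLU.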

[17] = target: Glutathione peroxidase 1 (Homo sapiens) (UniProt P07203); assay: Primary qHTS Assay for Inhibitors of Recombinant Selenoprotein Glutathione Peroxidase 1 (GPX1) (AID 1845191); note: % is set by controls: 0 for no effect and ±100 for the full control effect; nearly all actives have a fitted effect of over 65% in size
Outline: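 NADPH consumption tracked by fluorescence at 340/450 nm between t=0 and t=15 min, room temperature. Final mix: 10 nM GPX1, 100 nM glutathione reductase, 1 mM GSH, 0.5 mM NADPH, 0.5 mM cumene hydroperoxide, 0.01% BSA; 30 min compound–enzyme preincubation.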

[18] = target: Phospholipid hydroperoxide glutathione peroxidase GPX4 (Homo sapiens) (UniProt P36969); assay: Primary qHTS Assay for Inhibitors of Recombinant Selenoprotein Glutathione Peroxidase 4 (GPX4) (AID 1845192); note: nearly all actives have a fitted effect of over 65% in size
Outline: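 NADPH consumption followed by fluorescence at 340/450 nm, t=0 and after 15 min at room temperature. Reaction started with cumene hydroperoxide (0.5 mM final) after 30 min compound–GPX4 preincubation; final 200 nM GPX4, 100 nM GR, 1 mM GSH, 0.5 mM NADPH.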

[19] = qHTS profiling for inhibitors of Plasmodium falciparum proliferation (AID 504749);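 note: 0% = DMSO vehicle and full inhibition = artemisinin control; nearly all actives have a fitted effect of over 60% in size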; settings: P. falciparum in erythrocytes, SYBR Green DNA, 72 h, at 28.7 µM (top of the series)
Outline: (§1)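 SYBR Green fluorescence of parasite DNA, read after lysis and overnight dark incubation, measured growth over 72 h in erythrocyte culture at 0.3% parasitemia and 2.5% hematocrit. Data normalised to DMSO and 0.29 uM artemisinin, with plate-drift correction.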

3D7 = assay: as above; settings: P. falciparum in erythrocytes, SYBR Green DNA, 72 h; series mostly up to 12.8 µM
Outline: as §1

7G8 = assay: as above; settings: P. falciparum in erythrocytes, SYBR Green DNA, 72 h; series mostly up to 12.8 µM
Outline: as §1

AA1029 = assay: as above; settings: P. falciparum in erythrocytes, SYBR Green DNA, 72 h; series mostly up to 12.8 µM
Outline: as §1

AS120 = assay: as above; settings: P. falciparum in erythrocytes, SYBR Green DNA, 72 h; series mostly up to 12.8 µM
Outline: as §1

ATS189 = assay: as above; settings: P. falciparum in erythrocytes, SYBR Green DNA, 72 h; series mostly up to 12.8 µM
Outline: as §1

ATS95 = assay: as above; settings: P. falciparum in erythrocytes, SYBR Green DNA, 72 h; series mostly up to 12.8 µM
Outline: as §1

C2A = assay: as above; settings: P. falciparum in erythrocytes, SYBR Green DNA, 72 h; series mostly up to 12.8 µM
Outline: as §1

CP185 = assay: as above; settings: P. falciparum in erythrocytes, SYBR Green DNA, 72 h; series mostly up to 12.8 µM
Outline: as §1

CP191 = assay: as above; settings: P. falciparum in erythrocytes, SYBR Green DNA, 72 h; series mostly up to 12.8 µM
Outline: as §1

CP192 = assay: as above; settings: P. falciparum in erythrocytes, SYBR Green DNA, 72 h; series mostly up to 12.8 µM
Outline: as §1

CP194 = assay: as above; settings: P. falciparum in erythrocytes, SYBR Green DNA, 72 h; series mostly up to 12.8 µM
Outline: as §1

CP201 = assay: as above; settings: P. falciparum in erythrocytes, SYBR Green DNA, 72 h; series mostly up to 12.8 µM
Outline: as §1

CP203 = assay: as above; settings: P. falciparum in erythrocytes, SYBR Green DNA, 72 h; series mostly up to 12.8 µM
Outline: as §1

CP211 = assay: as above; settings: P. falciparum in erythrocytes, SYBR Green DNA, 72 h; series mostly up to 12.8 µM
Outline: as §1

CP215 = assay: as above; settings: P. falciparum in erythrocytes, SYBR Green DNA, 72 h; series mostly up to 12.8 µM
Outline: as §1

CP217 = assay: as above; settings: P. falciparum in erythrocytes, SYBR Green DNA, 72 h; series mostly up to 12.8 µM
Outline: as §1

CP237 = assay: as above; settings: P. falciparum in erythrocytes, SYBR Green DNA, 72 h; series mostly up to 12.8 µM
Outline: as §1

CP238 = assay: as above; settings: P. falciparum in erythrocytes, SYBR Green DNA, 72 h; series mostly up to 12.8 µM
Outline: as §1

CP247 = assay: as above; settings: P. falciparum in erythrocytes, SYBR Green DNA, 72 h; series mostly up to 12.8 µM
Outline: as §1

Chain of Glucocorticoid receptor (Homo sapiens) (P04150 whole entry, looked up, the tested form may be a part): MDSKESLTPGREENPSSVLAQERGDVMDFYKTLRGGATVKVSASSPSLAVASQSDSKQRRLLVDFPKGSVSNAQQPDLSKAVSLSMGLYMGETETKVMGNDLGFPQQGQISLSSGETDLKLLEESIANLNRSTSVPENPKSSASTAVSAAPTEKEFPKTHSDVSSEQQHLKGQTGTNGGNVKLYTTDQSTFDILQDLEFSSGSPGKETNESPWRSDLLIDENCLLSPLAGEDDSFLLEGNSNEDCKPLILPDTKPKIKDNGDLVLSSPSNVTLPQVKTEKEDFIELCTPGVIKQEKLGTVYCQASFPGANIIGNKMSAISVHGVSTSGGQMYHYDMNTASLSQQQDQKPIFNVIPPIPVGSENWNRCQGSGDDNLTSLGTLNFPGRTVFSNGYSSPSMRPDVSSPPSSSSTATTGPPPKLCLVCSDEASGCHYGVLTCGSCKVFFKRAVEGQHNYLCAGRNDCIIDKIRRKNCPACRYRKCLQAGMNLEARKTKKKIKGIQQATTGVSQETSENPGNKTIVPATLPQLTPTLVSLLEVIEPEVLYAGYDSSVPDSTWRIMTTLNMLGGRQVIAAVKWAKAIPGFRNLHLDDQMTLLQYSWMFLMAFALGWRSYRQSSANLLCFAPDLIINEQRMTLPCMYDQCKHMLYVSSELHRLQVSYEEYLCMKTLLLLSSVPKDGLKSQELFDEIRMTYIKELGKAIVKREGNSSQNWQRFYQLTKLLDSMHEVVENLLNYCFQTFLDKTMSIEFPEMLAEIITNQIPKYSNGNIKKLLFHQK
Chain of Ubiquitin carboxyl-terminal hydrolase 1 (Homo sapiens) (O94782 whole entry, looked up): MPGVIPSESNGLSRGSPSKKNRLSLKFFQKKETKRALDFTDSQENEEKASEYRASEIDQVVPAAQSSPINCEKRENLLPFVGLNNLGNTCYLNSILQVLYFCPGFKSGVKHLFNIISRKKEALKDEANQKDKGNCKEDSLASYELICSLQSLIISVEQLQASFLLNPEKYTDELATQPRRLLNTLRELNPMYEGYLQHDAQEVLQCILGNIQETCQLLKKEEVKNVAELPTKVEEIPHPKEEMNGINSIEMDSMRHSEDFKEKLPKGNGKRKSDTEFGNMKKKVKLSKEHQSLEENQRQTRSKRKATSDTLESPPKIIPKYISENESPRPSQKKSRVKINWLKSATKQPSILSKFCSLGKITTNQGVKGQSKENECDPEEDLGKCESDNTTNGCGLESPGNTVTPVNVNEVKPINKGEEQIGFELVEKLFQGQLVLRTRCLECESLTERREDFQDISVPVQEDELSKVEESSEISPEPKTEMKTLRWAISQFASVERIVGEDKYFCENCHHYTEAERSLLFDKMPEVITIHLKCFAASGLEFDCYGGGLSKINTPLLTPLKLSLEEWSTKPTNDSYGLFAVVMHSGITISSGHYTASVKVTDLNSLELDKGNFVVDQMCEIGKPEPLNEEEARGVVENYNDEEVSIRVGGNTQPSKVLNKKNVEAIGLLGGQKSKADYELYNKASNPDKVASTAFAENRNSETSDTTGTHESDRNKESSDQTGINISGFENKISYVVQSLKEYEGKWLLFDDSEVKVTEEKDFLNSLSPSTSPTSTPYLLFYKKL
Chain of ATP-dependent 6-phosphofructokinase (Trypanosoma brucei brucei) (O15648 whole entry, looked up): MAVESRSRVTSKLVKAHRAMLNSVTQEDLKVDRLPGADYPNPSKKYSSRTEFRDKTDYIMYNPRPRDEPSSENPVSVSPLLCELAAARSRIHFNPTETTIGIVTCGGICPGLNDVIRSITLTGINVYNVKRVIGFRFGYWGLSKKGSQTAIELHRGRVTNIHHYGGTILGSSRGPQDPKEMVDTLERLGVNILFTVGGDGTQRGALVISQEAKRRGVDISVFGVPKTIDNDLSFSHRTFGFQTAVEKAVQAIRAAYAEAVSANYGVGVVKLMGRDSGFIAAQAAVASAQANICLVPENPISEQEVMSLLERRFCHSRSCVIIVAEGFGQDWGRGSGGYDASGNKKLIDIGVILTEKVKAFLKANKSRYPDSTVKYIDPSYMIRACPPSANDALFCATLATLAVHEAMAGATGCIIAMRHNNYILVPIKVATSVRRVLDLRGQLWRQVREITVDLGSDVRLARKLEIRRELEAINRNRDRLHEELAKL
Chain of Glutathione peroxidase 1 (Homo sapiens) (P07203 whole entry, looked up): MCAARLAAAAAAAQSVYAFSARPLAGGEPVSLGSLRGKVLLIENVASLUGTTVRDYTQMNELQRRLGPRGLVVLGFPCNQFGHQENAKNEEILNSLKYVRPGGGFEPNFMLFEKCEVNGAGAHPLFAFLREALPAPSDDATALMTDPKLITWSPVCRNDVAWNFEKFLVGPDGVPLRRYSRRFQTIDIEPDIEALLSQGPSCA
Chain of Cytochrome P450 1A2 (Homo sapiens) (P05177 whole entry, looked up): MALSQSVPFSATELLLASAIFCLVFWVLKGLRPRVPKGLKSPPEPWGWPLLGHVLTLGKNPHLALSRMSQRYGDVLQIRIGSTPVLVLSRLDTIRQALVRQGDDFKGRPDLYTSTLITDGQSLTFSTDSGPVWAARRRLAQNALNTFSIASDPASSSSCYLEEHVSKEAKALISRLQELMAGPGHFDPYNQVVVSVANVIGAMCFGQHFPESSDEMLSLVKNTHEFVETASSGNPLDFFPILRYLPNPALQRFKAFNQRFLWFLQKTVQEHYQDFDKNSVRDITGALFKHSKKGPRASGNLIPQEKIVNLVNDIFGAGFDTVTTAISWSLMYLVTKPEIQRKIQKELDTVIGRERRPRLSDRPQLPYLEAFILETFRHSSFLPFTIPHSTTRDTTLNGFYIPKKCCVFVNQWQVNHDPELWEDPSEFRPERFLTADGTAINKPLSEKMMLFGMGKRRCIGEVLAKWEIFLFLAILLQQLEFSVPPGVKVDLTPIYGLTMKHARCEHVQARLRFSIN
Chain of Phospholipid hydroperoxide glutathione peroxidase GPX4 (Homo sapiens) (P36969 whole entry, looked up): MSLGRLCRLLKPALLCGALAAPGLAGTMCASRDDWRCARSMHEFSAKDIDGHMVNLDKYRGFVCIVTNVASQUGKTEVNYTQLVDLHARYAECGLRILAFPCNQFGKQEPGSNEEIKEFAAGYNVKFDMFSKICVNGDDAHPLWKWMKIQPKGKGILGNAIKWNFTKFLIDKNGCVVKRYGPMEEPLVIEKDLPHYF
Chain of Cytochrome P450 2C9 (Homo sapiens) (P11712 whole entry, looked up): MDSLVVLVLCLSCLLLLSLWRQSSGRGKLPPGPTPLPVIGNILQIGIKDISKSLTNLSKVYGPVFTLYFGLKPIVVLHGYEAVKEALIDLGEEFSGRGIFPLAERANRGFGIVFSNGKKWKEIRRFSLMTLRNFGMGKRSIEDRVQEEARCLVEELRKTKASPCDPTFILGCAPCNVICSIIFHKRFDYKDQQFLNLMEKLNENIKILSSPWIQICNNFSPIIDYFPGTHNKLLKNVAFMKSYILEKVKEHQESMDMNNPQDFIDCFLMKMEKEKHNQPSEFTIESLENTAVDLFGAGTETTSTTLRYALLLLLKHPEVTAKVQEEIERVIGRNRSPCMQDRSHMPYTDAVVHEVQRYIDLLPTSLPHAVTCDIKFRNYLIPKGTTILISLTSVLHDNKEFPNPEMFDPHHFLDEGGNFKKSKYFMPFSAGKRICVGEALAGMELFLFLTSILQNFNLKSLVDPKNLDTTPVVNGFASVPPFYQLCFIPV
Chain of 3',5'-cyclic-AMP phosphodiesterase 4B (Homo sapiens) (Q07343 whole entry, looked up): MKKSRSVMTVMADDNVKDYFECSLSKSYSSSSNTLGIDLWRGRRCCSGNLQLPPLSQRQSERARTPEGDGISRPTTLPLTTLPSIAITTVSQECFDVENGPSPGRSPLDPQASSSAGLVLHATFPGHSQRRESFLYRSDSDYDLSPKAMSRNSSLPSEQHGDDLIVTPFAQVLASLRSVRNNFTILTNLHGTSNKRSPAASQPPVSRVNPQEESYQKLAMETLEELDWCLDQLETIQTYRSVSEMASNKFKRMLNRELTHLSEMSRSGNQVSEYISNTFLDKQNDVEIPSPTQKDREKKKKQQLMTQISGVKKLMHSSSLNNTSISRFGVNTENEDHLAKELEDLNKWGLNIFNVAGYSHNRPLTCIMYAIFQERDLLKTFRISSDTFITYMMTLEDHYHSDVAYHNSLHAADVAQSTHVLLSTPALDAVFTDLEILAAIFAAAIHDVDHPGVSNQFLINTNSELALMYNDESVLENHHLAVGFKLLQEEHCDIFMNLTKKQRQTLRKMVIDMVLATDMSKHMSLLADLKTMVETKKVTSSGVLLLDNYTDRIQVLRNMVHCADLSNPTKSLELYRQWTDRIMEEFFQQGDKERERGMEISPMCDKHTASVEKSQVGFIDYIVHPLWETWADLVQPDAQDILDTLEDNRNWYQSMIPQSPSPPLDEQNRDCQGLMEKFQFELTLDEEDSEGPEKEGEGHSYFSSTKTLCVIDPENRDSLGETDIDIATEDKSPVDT
Chain of Lysosomal acid glucosylceramidase (Homo sapiens) (P04062 whole entry, looked up): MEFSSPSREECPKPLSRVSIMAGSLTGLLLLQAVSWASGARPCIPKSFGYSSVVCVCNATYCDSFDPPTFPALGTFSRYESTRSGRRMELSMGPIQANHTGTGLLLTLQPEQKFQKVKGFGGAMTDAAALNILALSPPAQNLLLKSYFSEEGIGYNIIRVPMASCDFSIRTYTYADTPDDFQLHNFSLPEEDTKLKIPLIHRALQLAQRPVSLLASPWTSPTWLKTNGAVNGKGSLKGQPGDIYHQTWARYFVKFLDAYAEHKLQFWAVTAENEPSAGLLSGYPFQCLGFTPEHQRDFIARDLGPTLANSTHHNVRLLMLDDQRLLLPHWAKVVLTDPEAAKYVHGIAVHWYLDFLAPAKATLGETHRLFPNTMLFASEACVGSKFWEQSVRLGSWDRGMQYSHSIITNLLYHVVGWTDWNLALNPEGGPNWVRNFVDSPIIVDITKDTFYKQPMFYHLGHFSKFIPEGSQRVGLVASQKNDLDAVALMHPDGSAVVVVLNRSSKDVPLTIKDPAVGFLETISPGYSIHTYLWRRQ

O=C(O)[C@@H]1CCCN1
inactive: Potency [1] > 11.4 µM | outcome [2] | Potency [3] | activity change, negative = inhibition [4] -2.98% [at 7.69 µM] | outcome [5] | Potency [6] > 46 µM | Potency [7] > 9.22 µM | Potency [8] | outcome [9] | outcome [10] | Potency [11] | Potency [12] | outcome [13] | Potency [14] | Potency [15] | Potency [16] | Potency [17] | Potency [18] | activity, negative = inhibition ([19]; parasite line A) 3.04% | activity, negative = inhibition ([19]; parasite line B) -1.27% | Potency (3D7) | Potency (7G8) | Potency (AA1029) | Potency (AS120) | Potency (ATS189) | Potency (ATS95) | Potency (C2A) | Potency (CP185) | Potency (CP191) | Potency (CP192) | Potency (CP194) | Potency (CP201) | Potency (CP203) | Potency (CP211) | Potency (CP215) | Potency (CP217) | Potency (CP237) | Potency (CP238) | Potency (CP247)
